Compound activity as filed in PubChem.
Hits are enriched below; roughly 2.5% of the tested compounds scored in any of these assays.
CCT chaperon mod – changes cytosolic chaperonin activity | purified chaperonin ATPase assay, HTRF ADP detection, 30 min | activity change, % (test concentration not listed), hits read low | 360,000 tested, 0.3% active; in the data active means activity change below about -30%; further: on the % scale 0 is the no-effect control and ±100 the full control effect
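Nucleotide hydrolysis assay: TRiC at 20–40 nM final (set by batch activity) with 10 uM ATP, 30 min at 37 °C, in presence of 76 uM compound. Detection by competitive ADP HTRF, 30 min ambient.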
Mito fusion yeast – blocks mitochondrial division or promotes mitochondrial fusion; S. cerevisiae fusion-defective mutant growth rescue, CellTiterGlo 48 h; Potency, µM (series often up to 46.1 µM), for inactives: top-dose growth rescue (activation), usual class: activators; 320,000 tested, 0.23% active; further: potency means the concentration at half of the fitted maximal effect; % of control where 0% means no effect; nearly all actives have a fitted effect of over 45% in size
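Temperature-sensitive fusion-defective S. cerevisiae (e.g. fzo1-1, mgm1-5) were grown with compound in YPEG medium (3% ethanol, 3% glycerol) for 48 hours at 37C. Growth rescue was measured as viability by CellTiterGlo luminescence after 10 minutes at ambient.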
pAkt inh – blocks phosphorylation of Akt; Neuro2A IGF-stimulated pAkt S473 HTRF, 20 min; hits give low values; activity change, % for hits at 50 µM; 360,000 tested, 0.32% active; AID 651550; in the data active means activity change below about -80%; inconclusive means mostly about -51% to -80%; further: on the % scale 0 is the no-effect control and ±100 the full control effect
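Neuro2A cells (4,500/well, DMEM with 0.5% FBS) were treated with compound at a single 50 µM final concentration, stimulated with 6 nM IGF for 20 min at 37 °C, and lysed. Phospho-Akt Ser473 was read by HTRF as 665/615 ratio ×10^4.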
TDP43 rescue – rescues yeast growth from TDP-43 toxicity | TDP-43 expressing yeast growth rescue, BacTiter-Glo, 24 h | Potency, µM (titrated, usually from 46.1 µM), for the others: top-dose growth rescue (activation), most hits filed as activators | 410,000 tested, 1.8% active; further: potency means the concentration at half of the fitted maximal effect; % of control where 0% means no effect; nearly all actives have a fitted effect of over 50% in size
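Yeast expressing TDP-43 (pregrown in raffinose, seeded at OD600=0.02 in galactose medium) exposed to compounds 24 hr at 30 deg C. Growth read by BacTiter-Glo luminescence; rescue of toxicity appears as increased signal.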
Apoferritin bind – candidate novel general anesthetic via apoferritin binding. P02791. apoferritin/1-aminoanthracene competitive binding, fluorescence. Potency, µM (highest dose often 77.5 µM), without a hit: at the highest dose activity change, negative = displacement, most hits filed as inhibitors. 350,000 tested, 0.074% active. AID 485281; further: potency means the concentration at half of the fitted maximal effect; on the % scale 0 is the no-effect control and ±100 the full control effect; nearly all actives have a fitted effect of over 20% in size
Target sequence (P02791 2-175 limits assumed): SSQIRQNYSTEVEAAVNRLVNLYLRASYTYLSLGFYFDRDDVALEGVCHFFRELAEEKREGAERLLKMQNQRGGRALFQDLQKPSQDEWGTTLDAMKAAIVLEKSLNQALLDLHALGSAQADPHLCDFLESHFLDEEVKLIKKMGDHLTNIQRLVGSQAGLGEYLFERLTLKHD
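Horse-spleen apoferritin (10 uM) in 50% saturated 1-aminoanthracene in PBS was incubated 10 min at room temperature with compound. Fluorescence (ex 380, em 535 nm) was normalized to free and bound 1-AMA, with concentration-response fitted by a four-parameter Hill equation.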
aSyn yeast inh – inhibitors of alpha-synuclein toxicity in yeast. Yeast expressing alpha-synuclein, growth rescue, BacTiter-Glo, 24 h. Potency, µM (doses to about 46.1 µM), for the others: at the top dose growth rescue (activation), most hits filed as activators. 370,000 tested, 0.14% active. AID 652106; further: potency means the concentration at half of the fitted maximal effect; % of control where 0% means no effect; nearly all actives have a fitted effect of over 65% in size
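Galactose-induced alpha-syn yeast (OD600=0.02, raffinose-pregrown) + pinned cpd, 24 hr, 30 deg C; growth by BacTiter-Glo luminescence. Growth restoration scores as activation.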
An asterisk follows results filed as active; i = inactive; ? = inconclusive; . = no result given; [ ] = another dose, or the depositor's remark. Unless noted, the call rests on the fitted dose curve; in most records, active means well fitted curve in the direction sought with a large enough effect; inconclusive means small, poorly fitted or top-dose-only effect, or another doubt; inactive means no such curve, though single readings can be large; an effect the other way counts as inactive or inconclusive.

SMILES	CCT chaperon mod	Mito fusion yeast	pAkt inh	TDP43 rescue	Apoferritin bind	aSyn yeast inh
Cc1ccc(C)c(S(=O)(=O)N2C(=S)NC(=O)C2CC(C)C)c1 (stereo not drawn)	-1	12%	i	25µM*	-8%	?
CCc1c(C)sc(NC(=S)Nc2cccnc2)c1C(=O)OC	-3	7%	i	25µM*	?	-3%
CC(=O)c1nnn(-c2nc(C#N)nc(N3CCOCC3)n2)c1C	.	.	.	.	.	2%
O=C(CNC(=O)C1CCCCC1)OCC(=O)c1ccc(-c2ccccc2)cc1	.	.	.	.	.	5%
CSc1ccc(/C=C2\C=C(C(O)c3ccc(SC)cc3)c3ccccc32)cc1 (stereo not drawn)	.	.	.	.	.	29%
C[n+]1c(/C=C/c2ccnc3ccccc23)cc(/C=C/c2ccnc3ccccc23)c2ccccc21	.	.	.	.	.	-38%
COc1ccc(NC(=O)/C(N=Nc2cc(S(=O)(=O)Nc3ccc(OC)cc3)ccc2OC)=C(\C)O)cc1	0	-3%	i	24%	-16%	6%
Cc1ccc(N(CC(=O)N2CCN(c3cccc(C)c3C)CC2)S(=O)(=O)c2c(C)nn(C)c2C)cc1	.	.	.	?	71%	.
CCOC(=O)CSc1nc(C(C)C)nc2ccccc12	-43*	15%	i	0%	0%	1%
Cc1cc(OCC(=O)NNC(=S)NC(=O)c2ccc(Br)o2)ccc1Cl	0	2%	i	20µM*	-12%	?
COc1ccc(C)cc1NC(=O)CSc1nnc(COc2ccccc2)n1Cc1ccco1	-2	13%	-98%*	?	35%	-3%
COc1cccc(CNC(=O)CSc2ncc3c(n2)-c2cc(Cl)ccc2N(C)S3(=O)=O)c1	.	.	.	8%	3%	.
COc1ccc(-c2nc(CS(=O)CC(=O)NCc3ccccc3Cl)c(C)o2)cc1OC (stereo not drawn)	.	.	.	24%	0%	.
C(=Nc1cccnc1)c1ccc2ccccc2n1	.	.	.	.	.	1%
Cc1ccc2cc(CN(C(=O)c3ccco3)c3ccccc3C)c(=O)[nH]c2c1	-1	8%	-112%*	11%	-24%	3%
Cc1nc(-c2ccc(F)cc2)sc1CCNC(=O)c1ccc(C(C)(C)C)cc1	.	.	.	-3%	67%	.
Cc1ccc(OCC(=O)N/N=C\c2c(C)[nH]n(-c3ccccc3)c2=O)c([N+](=O)[O-])c1	1	-2%	i	0%	1%	20µM*
CSc1nnc(-c2ccccc2)o1	-3	-2%	i	-5%	-7%	-4%
O=C(COC(=O)c1cccc(Cl)c1Cl)NCc1cccs1	0	-11%	i	13µM*	.	0%
O=C(Nc1ccccn1)C1CCN(S(=O)(=O)c2ccc3ccccc3c2)CC1	-2	2%	i	11µM*	.	8%
CC(=O)Nc1ccc2[nH]c3ccccc3c2c1	-1	2%	i	0%	-7%	-2%
CCCCn1nnnc1SCC(=O)NCc1ccccc1	-2	1%	-115%*	7%	-5%	11%
CCC/C=C1/CCCOC(C(=O)NCCOC)(C(F)(F)F)C1 (stereo not drawn)	.	.	.	.	3%	.
COc1ccc(C2CC(=O)Oc3c(C(CCN4CCOCC4)c4ccc5c(c4)OCO5)c(OC)cc(OC)c32)cc1 (stereo not drawn)	.	.	.	.	6%	.
O=C(NCc1ccco1)c1ccc(Oc2ccccc2)cc1	-1	2%	i	20µM*	-23%	0%
SMILES	CCT chaperon mod	Mito fusion yeast	pAkt inh	TDP43 rescue	Apoferritin bind	aSyn yeast inh
CC(=O)N(C(C)=O)N1C(=O)C2C3c4ccccc4C(c4ccccc43)C2C1=O (stereo not drawn)	1	1%	i	22µM*	-11%	-21%
Cc1ccc(-c2ccc(/C=N/NC(=O)CN3CCCC3)o2)cc1Cl	0	0%	i	11%	18µM*	11%
COc1ccc(C)cc1NC(=O)CSc1ccc(-c2ccco2)nn1	-1	0%	i	18µM*	-19%	1%
O=C(CN1CCN(c2nc(-c3ccccc3)cs2)CC1)NNC(=O)c1ccc(Br)cc1	3	-1%	i	-26%	-17%	0%
COc1ccc(CNC(=O)CCc2c(C)nc3c(c(C)nn3-c3ccccc3)c2C)cc1	.	.	.	22%	4%	.
CC1CCc2nc(-c3cc4ccc(O)cc4oc3=O)sc2C1 (stereo not drawn)	.	.	.	.	.	0%
COCCCNC(=O)c1c(-c2ccccc2)noc1C	-1	2%	.	4%	-8%	4%
COc1cc(OC)cc(-c2nc3nc(C)c(CCC(=O)Nc4ccc(Cl)cc4)c(C)n3n2)c1	.	.	.	0%	-9%	.
O=c1cc(-c2cccc(-c3ccc(C(F)(F)F)cc3)c2)c2cc3c(cc2o1)OCO3	.	.	.	.	-22%[110 µM]	.
CCOc1ccc2nc(SC3CC(=O)N(c4ccccc4)C3=O)sc2c1 (stereo not drawn)	-1	-8%	i	-6%	-17%	-12%
CC(C)(C)c1ccc(/C=C(\C#N)C(=O)NC2CC2)cc1	2	.	i	35µM*	.	27%
COc1ccccc1C(=O)OCc1c(-c2ccccc2)ncc2ccccc12	-1	.	i	25µM*	.	30%
O=C(NCc1ccc(Cl)cc1)c1csc(-c2cccnc2)n1	1	3%	i	16µM*	1%	-1%
Cc1ccc(-c2cc(O)cc3sc(=O)oc23)cc1C	-1	?	i	11µM*	?	-18%
Cc1ccc(CC(=O)Nc2nc3c(s2)CCCC3)cc1	-1	-1%	i	16µM*	?	6%
C=CCNC1=C(Cl)C(=O)N(c2cccc(Cl)c2Cl)C1=O	1	-5%	i	16µM*	-11%	20%
